Bioassay records as filed in PubChem BioAssay.
The full list was thinned out, with hits kept by preference.
FECH block: inhibitors of human ferrochelatase, primary screen, biochemical, purified FECH, Ni-mesoporphyrin absorbance; Ferrochelatase, mitochondrial (Homo sapiens), P22830; Ni-mesoporphyrin absorbance 550 nm; calls only at 10 µM (by protocol); actives 3.3% (n = 20,000);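 active = enzyme reaction rate more than 3 SD below the solvent-only control wells on the same plate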;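 also: lower slope than DMSO wells means FECH inhibition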
Target sequence (P22830 whole entry, looked up): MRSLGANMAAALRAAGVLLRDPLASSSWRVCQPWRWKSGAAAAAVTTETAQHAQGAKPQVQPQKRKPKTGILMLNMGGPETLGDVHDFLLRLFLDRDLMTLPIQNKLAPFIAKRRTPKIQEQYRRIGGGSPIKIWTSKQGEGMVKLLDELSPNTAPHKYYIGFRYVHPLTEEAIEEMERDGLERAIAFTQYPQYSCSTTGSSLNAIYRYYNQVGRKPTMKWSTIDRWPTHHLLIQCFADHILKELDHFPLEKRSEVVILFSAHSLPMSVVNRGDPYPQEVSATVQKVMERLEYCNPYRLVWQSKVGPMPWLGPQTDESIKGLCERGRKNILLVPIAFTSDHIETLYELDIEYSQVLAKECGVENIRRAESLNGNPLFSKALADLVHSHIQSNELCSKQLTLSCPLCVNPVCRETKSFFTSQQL
Numbers without * were called inactive; i = inactive; + = active, no number.

SMILES	FECH block
Cc1cccc(Cn2c(=O)c3cnc(-c4cccs4)nc3n(C)c2=O)c1	i
O=C(Cc1cccnc1)N1CCC(N2CCCC(C(=O)N3CCCC3)C2)CC1 (centres undefined)	i
Cc1ccccc1NCc1cc(=O)n2[nH]c(NCc3ccc(F)cc3)nc2n1	+
Cc1ccc(CNC(=O)c2nc[nH]c2C(=O)NCc2ccccn2)o1	+
Cc1cccc(-c2nc3nc(CN4CCCC4)cc(=O)n3[nH]2)c1	i
CCCNc1nc(Nc2ccc(OC)cc2)c2cnn(-c3ccccc3)c2n1	+
Cc1ccc(S(=O)(=O)N2CCN(c3nc(C)cc(N4CCCCC4)n3)CC2)c(C)c1	i
CCn1cncc1CNC(=O)C(C)N1C(=O)c2cccc3cccc1c23 (centres undefined)	i
Cc1cccc(Nc2nc(N3CCC(Cc4ccccc4)CC3)nc3c2cnn3-c2ccccc2)c1	i
CCOC(=O)C1CCN(S(=O)(=O)c2cc3c(cc2Cl)NC(=O)CO3)CC1	i
Cc1cc(N2CCCCC2)nc(N2CCN(S(=O)(=O)c3cccc(F)c3)CC2)n1	i
CCOc1ccc(NC(=O)Nc2ccc(Sc3cc(CC)nc4nc(C)nn34)cc2)cc1	i
COC(C)c1cccc(-c2ncccc2Cl)c1 (centres undefined)	i
Cc1cccc(-c2cn[nH]c2C2CCN(C(=O)CN)CC2)c1	i
CCc1ccc2c(c1)-c1ccccc1S(=O)(=O)N2CC(=O)NCCCn1ccnc1	+
Nc1ccc(S(=O)(=O)N2CCOCC2)cc1S(N)(=O)=O	+
Cc1cc(C)c(CN2CCN(CC(=O)Nc3c(C)cccc3C)S2(=O)=O)c(C)c1	i
Cc1nc(C(=O)N2CC[C@@H](c3ccc4ccccc4c3)[C@H](O)C2)c(C)o1	i
O=C(c1ccc(-c2ccncc2)nc1)N1CCCN(C2CCCCC2)CC1	i
COCCNC(=O)C1(C)Cn2c(cc3ccsc32)C(=O)N1Cc1ccccc1OC (centres undefined)	i
NC(=O)C1(N2CCCCC2)CCN(c2ncnc3sc4c(c23)CCNC4)CC1	i
COc1ccc(NC(=O)CN2CCCN(Cc3ccccc3)S2(=O)=O)c(OC)c1	i
COc1ccccc1NC(=O)CN1CCCN(Cc2cccc(C)c2)S1(=O)=O	+
Cc1cc(C)n2nc(CN(C(=O)CC(C)C)c3ccccc3)nc2n1	i
Cc1cccc(CN2CCCN(CC(=O)Nc3cccc(Br)c3)S2(=O)=O)c1	i
SMILES	FECH block
CCNc1ccnc(N2CCN(Cc3ncccc3C)CC2)n1	i
CC(=O)NCC1=CCN(Cc2cc(=O)[nH]c(C)n2)CC1	i
CCNC(=O)c1ccc(N2CCN(C3CCOCC3)CC2)nc1	i
CCCC(=O)Nc1nc2n(n1)C(c1c(F)cccc1Cl)C=C(c1ccc(C)cc1)N2 (centres undefined)	i
O=C1CCC2(CCN1)CCN(C(=O)C/C=C/c1ccccc1)CC2	i
CC(C)OCCCNc1nc(Nc2ccc(F)cc2)c2cnn(-c3ccccc3)c2n1	i
Cc1ccc(NC(=O)C2CCN(c3ncnc4c3nc3n4CCCCC3)CC2)c(Cl)c1	i
CCc1cc(Sc2ccccc2NC(=O)Cc2ccc(OC)cc2)n2nc(C)nc2n1	+
Cc1c(Cl)cccc1NCc1nc2nc3c(c(=O)n2[nH]1)CCC3	+
COCC(C)C1CCN(C(=O)CC23CC4CC(CC(C4)C2)C3)CC1 (centres undefined)	i
Cc1ccc(NC(=O)CN2CCN(Cc3ccc(F)cc3)S2(=O)=O)cc1	i
CCCc1cc(=O)n2[nH]c(CNc3ccccc3Cl)nc2n1	i
CC(C)CC(=O)Nc1nc2n(n1)C(c1c(F)cccc1Cl)C=C(c1ccc(Cl)cc1)N2 (centres undefined)	i
CC(c1cccc(-c2ccc3nc[nH]c3c2)c1)N(C)C (centres undefined)	i
CCN(CCNC(=O)C1CCN(c2ccc(-c3ccccc3)nn2)CC1)Cc1ccccc1	+
O=C(NCCc1nc2cccnc2n1C1CCCCC1)Nc1ccccc1F	i
CCOc1ccccc1NC(=O)CN1CCN(Cc2ccccc2Cl)S1(=O)=O	i
O=C(O)c1cccc(CC2CCN(Cc3ccc4ccccc4n3)C2)c1 (centres undefined)	i
Cc1ccc(CN2CCCN(CC(=O)Nc3cc(C)ccc3C)S2(=O)=O)cc1	i
CCn1ccnc1CN1CCC2(CCCN(C(=O)CCc3ccccc3)C2)C1 (centres undefined)	i
Cc1ccc(S(=O)(=O)NCc2nc3cccnc3n2C2CC2)cc1	i
Cc1cccnc1NCCNC(=O)c1cccc2ccnn12	i
Cc1ccccc1-c1nc2nc(CNCc3ccccc3)cc(=O)n2[nH]1	+
C/C=C/Cc1nnc(C(=O)N2CCCC(CO)(CC(C)C)C2)o1 (centres undefined)	i
CCCc1c(C)nc2ncnn2c1Sc1ccc(NC(=O)c2cccc(F)c2)cc1	i
SMILES	FECH block
CC(=O)c1ccc(NC(=O)Cn2c(C(=O)OC(C)C)cc3ccsc32)cc1	+
CC1CCCCN1Cc1cc(=O)n2[nH]c(-c3ccc(C(C)(C)C)cc3)nc2n1 (centres undefined)	i
CCCc1cc(=O)n2[nH]c(CNc3ccc(Cl)cc3)nc2n1	+
CC(c1ccon1)N(C)C(=O)c1cn(C/C=C/c2ccccc2)nn1 (centres undefined)	i
COc1ccc(S(=O)(=O)NCCn2c(-c3ccccc3)nc3cccnc32)cc1OC	+
COc1ccc(-n2cnnc2CCN)cc1	i
O=C(NC1CCCCC1)c1nc[nH]c1C(=O)NC1CCc2ccccc21 (centres undefined)	+
Cc1ccc(N2C(=O)N(CC(=O)NC3CCCCC3)c3ccccc3S2(=O)=O)c(C)c1	i
Cc1nc(C(C)C)ncc1C(=O)NC(C)c1nncn1C(C)C (centres undefined)	i
Cc1cccc(N2CCN(c3ncc(NS(=O)(=O)c4ccc(F)cc4)cc3C(=O)O)CC2C)c1 (centres undefined)	i
COc1ccc(N2C(=O)N(Cc3ccc(C(C)(C)C)cc3)c3ccccc3S2(=O)=O)cc1OC	i
CC(C)(C)c1ccc(-c2nc3nc(CNc4ccc(Cl)cc4)cc(=O)n3[nH]2)cc1	i
COc1cc(-c2nccn2CCc2cccs2)cc2c1OCO2	i
Cc1cccc(NS(=O)(=O)c2cc(C(=O)N3CCCC3)cs2)c1C	+
O=C(CCc1ccccc1)Nc1nc2n(n1)C(c1ccccc1Cl)C=C(c1ccccc1)N2 (centres undefined)	i
O=C(CN1CCCN(Cc2cccc(Cl)c2)S1(=O)=O)NCCCc1ccccc1	i
CCOc1ccc(NC(=O)CN2CCCN(Cc3cccc(Cl)c3)S2(=O)=O)cc1	+
Cc1oc(C(C)C)cc1C(=O)NCCC1CN(C)CCO1 (centres undefined)	i
CCCc1cc(Sc2ccc(NC(=O)c3ccc(OC)c(OC)c3)cc2)n2ncnc2n1	i
O=C1N(CCc2ccccc2)CCCC1(O)CNCc1ccsc1 (centres undefined)	i
COCCNC(=O)C1(C)Cn2c(cc3ccsc32)C(=O)N1Cc1cccc(OC)c1 (centres undefined)	i
O=C1CCS(=O)(=O)N1c1ccc(S(=O)(=O)NCCc2cccs2)cc1	i
